Hits are enriched below; roughly 7.4% of the tested compounds scored in any of these assays.
NPC1 prom act: qHTS Assay for NPC1 Promoter Activators | Huh7 NPC1 promoter luciferase reporter, 24 h | Potency, µM (highest dose often 9.22 µM), inactives show top-dose activation, hits mostly activators | actives 2.4% (n = 320,000) | AID 485313, 2010; also: % of control where 0% means no effect; nearly all actives have a fitted effect of over 60% in size
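Cells: Huh7 expressing luciferase under the NPC1 promoter, 1500/well. Seeded 2 h, compound added, incubated 24 h at 37 °C. Luciferase reagent, 10 min ambient, then luminescence.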
ELG1 genotoxic: qHTS screen for small molecules that induce genotoxicity in human embryonic kidney (HEK293T) cells expressing luciferase-tagged ELG1; HEK293T ELG1-luciferase reporter, luminescence, 16 h; Potency, µM (highest dose often 46 µM), inactives show at the top dose activity change, positive = activation, actives largely listed as activators; actives 1.3% (n = 330,000); also: % of control where 0% means no effect; nearly all actives have a fitted effect of over 60% in size
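Quantitative HTS format in 1536-well plates. HEK293T ELG1-luciferase reporter cells receive test compound and are incubated 16 hr at 37 °C, 5% CO2; ONE-Glo added, 30 min room temperature, then luminescence read.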
FLuc counter: qHTS profiling assay for firefly luciferase inhibitor/activator using purifed enzyme and Km concentrations of substrates (counterscreen for miR-21 project); Luciferin 4-monooxygenase (Photinus pyralis), P08659; purified FLuc, Km substrates, luminescence inhibition; Potency, µM (series often up to 57.5 µM), for the others: at the top dose activity change, negative = inhibition, hits mostly inhibitors; actives 6.9% (n = 360,000);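 also: plate controls were vehicle for no effect and reference inhibitor for full effect; nearly all actives have a fitted effect of over 55% in size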
Target sequence (P08659 whole entry, looked up): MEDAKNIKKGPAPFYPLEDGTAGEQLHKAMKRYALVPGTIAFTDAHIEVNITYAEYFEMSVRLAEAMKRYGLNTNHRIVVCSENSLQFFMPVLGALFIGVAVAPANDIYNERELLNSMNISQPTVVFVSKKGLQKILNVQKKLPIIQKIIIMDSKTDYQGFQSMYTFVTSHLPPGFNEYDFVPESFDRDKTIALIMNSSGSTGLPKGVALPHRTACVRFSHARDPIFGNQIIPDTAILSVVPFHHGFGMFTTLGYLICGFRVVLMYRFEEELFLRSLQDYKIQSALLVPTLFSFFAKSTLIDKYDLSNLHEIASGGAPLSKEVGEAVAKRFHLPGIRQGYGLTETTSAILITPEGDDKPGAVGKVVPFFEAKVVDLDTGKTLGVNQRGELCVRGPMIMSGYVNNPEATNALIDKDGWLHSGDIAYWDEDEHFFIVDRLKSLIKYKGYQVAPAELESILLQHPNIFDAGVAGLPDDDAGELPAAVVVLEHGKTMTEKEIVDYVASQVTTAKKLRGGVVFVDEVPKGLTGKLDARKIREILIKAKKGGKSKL
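Biochemical qHTS of compounds, final roughly 60 µM downward over six points, against 10 nM purified firefly luciferase using Km concentrations of substrates (10 uM D-luciferin, 10 uM ATP) in Tris acetate pH 7.5 buffer; luminescence output.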
Rab9 prom act: qHTS Assay for Rab9 Promoter Activators; Potency, µM (doses to about 9.22 µM), without a hit: at the top dose activation, negative = inhibition, actives largely listed as activators; AID 485297, 2010; Huh7 Rab9 promoter-luciferase reporter, luminescence, 24 h; actives 2.8% (n = 320,000); also: % of control where 0% means no effect; nearly all actives have a fitted effect of over 60% in size
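Rab9 promoter-driven luciferase in stably transfected Huh7 cells; 1500 cells/well rested 2 h, exposed to compound in DMSO for 24 h at 37 °C, 5% CO2. Luminescence read 10 min after adding luciferase reagent at ambient temperature.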
SMN2 splice up: qHTS Assay for Enhancers of SMN2 Splice Variant Expression | actives 2.8% (n = 210,000) | Potency, µM (highest dose often 46.1 µM), for the others: top-dose activity change, positive = activation, usual class: activators | HEK293 SMN2-luciferase splicing reporter, luminescence, 30-36 h; also: % of control where 0% means no effect; nearly all actives have a fitted effect of over 55% in size
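qHTS luciferase splicing reporter: luminescence rises when SMN2 exon 7 is included in transfected HEK293 cells. Compound exposure lasted 30-36 h at 37C, with 4.5 mM final sodium butyrate as control, followed by a ONE-Glo read.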
Luc counter: Counterscreen for Luciferase (Kinase-Glo TM) Inhibition; Luciferin 4-monooxygenase (Photuris pensylvanica), Q27757; Kinase-Glo luciferase, ATP luminescence, 8 min; Potency, µM (series often up to 38.3 µM), inactives show at the top dose activity change, negative = inhibition, hits mostly inhibitors; actives 0.28% (n = 200,000); also: % is scaled to controls: 0 for no effect and ±100 for the full control effect; nearly all actives have a fitted effect of over 60% in size
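Substrate mix (final 50 mM imidazole pH 7.2, 50 mM KCl, 7 mM MgCl2, 10 uM ATP, 0.01% Tween 20, 0.05% BSA) plus pin-tool compound, then Kinase-Glo detection mix; 8 min ambient, luminescence read.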
* = called active by the depositor; ? = inconclusive; nt = no result given; [ ] = remark or other dose. Calls follow the shape of the dose curve; as a rule, active = well fitted curve in the direction sought with a large enough effect; inconclusive = small, poorly fitted or top-dose-only effect, or another doubt; inactive = no such curve, though single readings can be large; an effect the other way counts as inactive or inconclusive. Potency is read from the fitted curve at half-maximal effect.

SMILES	NPC1 prom act	ELG1 genotoxic	FLuc counter	Rab9 prom act	SMN2 splice up	Luc counter
O=C(Cn1nc(-c2ccccc2)c2c(c1=O)CCCC2)Nc1ccc(F)c(Cl)c1	nt	nt	-3%	nt	12%	nt
CSc1ccc(CCNC(=O)Cn2ncn3c(cc4ccccc43)c2=O)cc1	nt	nt	3%	nt	10%	nt
CCc1ccc(C(=O)COC(=O)c2ccc(-c3nnc(-c4ccccc4)o3)cc2)cc1	0.89µM*	?	-4%	0.56µM*	7.9µM*	-2%
CC1CCCN(C(=O)C2CCN(S(=O)(=O)c3cccc4nonc34)CC2)C1 (configuration not stated)	-1%	-4%	-1%	-4%	nt	nt
O=c1c2c3c(sc2nc2sc(C4CC4)nn12)CCCC3	2.5µM*	5.8µM*	3µM*	4µM*	7.9µM*	-5%
Cc1cccnc1Nc1nc(-c2ccccn2)cs1	?	5.8µM*	?	-1%	nt	-7%
O=C(Nc1ccccc1)N1CCCc2ccccc21	0%	5%	-14%	-1%	14%	-1%
Cc1ccc(-c2nn(-c3ccccc3)cc2/C=N/NC(=O)c2ccncc2)o1	-4%	?	12µM*	2%	14µM*	1%
Cc1ccc(OCC(=O)Nc2ccc(F)cc2)c([N+](=O)[O-])n1	?	?	12µM*	3.5µM*	13µM*	-3%
CC(C)CCNC(=S)Nc1ccc(Br)cc1	15%	2%	21µM*	20%	22%	5%
O=C(Cc1ccc(-c2ccccc2)cc1)Nc1ncccc1O	?	?	15µM*	?	nt	nt
N#C/C(=C\c1cccs1)C(=O)N1CCOCC1	-4%	0%	4%	-7%	nt	nt
Cc1cc(C(=O)CSc2nnc(Nc3ccccc3)s2)c(C)n1CC1CCCO1 (configuration not stated)	3%	-4%	11µM*	12%	-20%	1%
Cc1cccc(OCC(O)Cn2c(N3CCCCC3)nc3c2c(=O)n(C)c(=O)n3C)c1 (configuration not stated)	-5%	-8%	-1%	2%	nt	nt
CCOC(=O)COc1c(Cl)cc(C2NC(=S)NC(c3ccccc3)=C2C(C)=O)cc1OCC (configuration not stated)	7%	4%	6%	8%	13%	1%
COc1ccccc1/C=C1\Cc2ccccc2C1=O	8%	?	11µM*	1%	nt	nt
Cc1scc(C(=O)NNC(=O)CCC(=O)O)c1C	-7%	0%	0%	-3%	nt	-2%
O=C(NC(=S)Nc1cccc2c(O)cccc12)c1ccco1	9%	0%	21µM*	17%	nt	nt
CSc1ccc(CCNC(=O)c2cccc3c2C(=O)N(C2CCCCC2)C3)cc1	-6%	-7%	-5%	-4%	nt	nt
Cc1ccc(NC(=O)Nc2cccn(Cc3c(F)cccc3Cl)c2=O)cc1	19%	7%	7.6µM*	19%	-5%	-2%
C=CCc1c(OC)ccc2c1c(S(=O)(=O)c1ccc(C)cc1)cn2COC	-1%	-2%	-1%	-7%	nt	nt
Nc1nccc(-c2cc(-c3ccc(Cl)cc3Cl)no2)n1	0.35µM*	?	0.67µM*	0.32µM*	nt	nt
CC(CC(=O)Nc1nnc(CC(C)(C)C)s1)c1ccccc1 (configuration not stated)	-3%	-2%	0%	-1%	nt	nt
COc1cccc(-c2noc(CCC(=O)NCC3CCCO3)n2)c1 (configuration not stated)	0%	10%	-17%	11%	0%	3%
CC(C)C(C(=O)NCC1CCCO1)N(C(=O)CNS(=O)(=O)c1ccccc1)C1CCCCC1 (configuration not stated)	-3%	0%	1%	-4%	nt	nt
SMILES	NPC1 prom act	ELG1 genotoxic	FLuc counter	Rab9 prom act	SMN2 splice up	Luc counter
O=C(Nc1ccccc1N1CCOCC1)c1ccc(Cl)c(S(=O)(=O)N2CCCC2)c1	1%	-2%	-8%	4%	nt	nt
CC1CN(C(=O)c2cc3ccccc3oc2=O)CC(C)O1 (configuration not stated)	-4%	2%	3%	3%	6%	-5%
COc1ccccc1N=c1oc2cc(O)ccc2cc1C(N)=O	6%	0%	13µM*	2%	-5%	?
CC1CCCN(c2nc3ccsc3c(=O)s2)C1 (configuration not stated)	?	13µM*	15µM*	?	22µM*	-2%
O=c1[nH]c(/C=C\c2cccc(F)c2)nc(O)c1[N+](=O)[O-]	-1%	0%	-11%	-3%	nt	nt
O=C(Nc1cccc(-c2csc(Nc3cccc(C(F)(F)F)c3)n2)c1)c1ccccc1	-4%	-17%	?	-9%	nt	nt
COc1cc(/C=C/c2noc(-c3ccccc3O)n2)ccc1OC(C)=O	?	13µM*	12µM*	?	nt	nt
C(=N\Nc1nc2ccccc2[nH]1)/c1ccc2c(c1)OCO2	1.6µM*	?	7.6µM*	2µM*	13µM*	-1%
CCC(=O)Nc1ccc2c(c1)ncn2-c1ccc(OC)cc1	12%	18µM*	27µM*	19%	13µM*	-2%
COc1ccccc1-c1c(C)oc2c(CN3CCCCC3C)c(O)ccc2c1=O (configuration not stated)	-4%	-1%	4%	0%[1.84 µM]	nt	nt
Cc1cccc(-n2c(=S)[nH]c3sc4c(c3c2=O)CCc2ccccc2-4)c1	0%	-11%	7.6µM*	4%	-8%	5%
COc1cccc(NC(=O)c2cn(C3CCCCC3)c(=O)c3c2c2ccccc2n3C)c1	nt	nt	4%	nt	-24%	nt
O=C(/C=C/c1cccs1)Nc1cccc(NC(=O)/C=C/c2cccs2)n1	?	-3%	1.9µM*	?	7.1µM*	-2%
CCn1c(SCC(=O)N/N=C/C(C)=C/c2ccco2)nnc1-c1ccccc1	-2%	-2%	15µM*	2%	-11%	1%
Cc1ccc2nc(C3CCN(C(=O)NCc4ccccc4)CC3)[nH]c2c1	11%	6%	17µM*	-7%	2%	-8%
Cc1ccc(OCC(=O)Nc2c(Cl)ccc3nsnc23)cc1C	nt	nt	2%	nt	7%	nt
COc1cc2cnc(CCO[C@H]3CCCCO3)cc2cc1OC	nt	1%	nt	nt	nt	nt
Cc1ccc(NC(=O)C2OCCc3ccccc32)cc1C (configuration not stated)	24%	?	15µM*	?	nt	-1%
O=C(N/C(=C/c1ccccc1)C(=O)N1CCCCC1)c1ccccc1	3.5µM*	18µM*	7.6µM*	2.8µM*	nt	nt

Screening data as filed in PubChem.
